# Results published in article PMC4336329 (PLoS ONE, 2015).
# In all, about 310,000 compounds went through this assay and about 14,000 (4.5%) showed an effect of 50% or more. Effects have a minus sign here. The sample as a whole holds a higher share of strong results than the screen did.
# Target: human ether-à-go-go-related gene (hERG) potassium channel (human, UniProt Q12809)
# Assay: primary screen, population patch clamp on CHO cells stably expressing hERG; higher = less effect of the substance
# 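Further: peak tail current of the secondary pulse compared with the same well before compound.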
# Chain of human ether-à-go-go-related gene (hERG) potassium channel (Q12809 whole entry, looked up): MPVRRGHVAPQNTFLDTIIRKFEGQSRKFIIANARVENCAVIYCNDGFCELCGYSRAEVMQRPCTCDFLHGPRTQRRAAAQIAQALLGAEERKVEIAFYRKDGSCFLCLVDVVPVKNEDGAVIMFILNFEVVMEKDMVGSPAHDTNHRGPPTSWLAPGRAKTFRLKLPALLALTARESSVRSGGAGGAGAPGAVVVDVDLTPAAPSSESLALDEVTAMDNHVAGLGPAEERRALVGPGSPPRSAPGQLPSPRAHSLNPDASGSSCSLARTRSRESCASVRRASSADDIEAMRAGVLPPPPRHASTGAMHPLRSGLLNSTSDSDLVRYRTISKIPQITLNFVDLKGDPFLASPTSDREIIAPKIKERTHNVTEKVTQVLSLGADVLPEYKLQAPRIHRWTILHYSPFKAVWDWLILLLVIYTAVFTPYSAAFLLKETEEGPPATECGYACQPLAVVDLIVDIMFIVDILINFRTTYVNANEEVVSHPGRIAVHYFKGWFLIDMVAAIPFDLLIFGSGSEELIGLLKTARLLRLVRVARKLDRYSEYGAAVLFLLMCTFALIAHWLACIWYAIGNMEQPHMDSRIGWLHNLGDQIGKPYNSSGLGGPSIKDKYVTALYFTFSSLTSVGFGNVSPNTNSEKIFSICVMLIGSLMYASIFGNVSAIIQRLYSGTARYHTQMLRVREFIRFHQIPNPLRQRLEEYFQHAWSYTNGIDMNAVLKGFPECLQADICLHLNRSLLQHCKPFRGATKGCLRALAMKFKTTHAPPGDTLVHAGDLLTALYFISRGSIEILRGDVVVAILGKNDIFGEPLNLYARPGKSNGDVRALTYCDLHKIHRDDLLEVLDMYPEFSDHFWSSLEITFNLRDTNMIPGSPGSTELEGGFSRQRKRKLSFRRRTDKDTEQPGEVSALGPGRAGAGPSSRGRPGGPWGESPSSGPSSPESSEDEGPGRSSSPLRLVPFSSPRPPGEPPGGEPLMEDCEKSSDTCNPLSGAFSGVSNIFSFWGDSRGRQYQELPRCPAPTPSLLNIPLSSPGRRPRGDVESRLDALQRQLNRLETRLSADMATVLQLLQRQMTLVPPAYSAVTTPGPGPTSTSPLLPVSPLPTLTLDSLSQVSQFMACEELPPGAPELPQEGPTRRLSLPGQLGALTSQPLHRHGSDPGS
row,SMILES,"hERG current change (%, negative = inhibition) at 10uM [%]"
1,Cc1ccc(CNc2nc3ccccc3n3cnnc23)cc1,-6.53
2,CCCCN(C)CCCNC(=O)C1CCC(CNS(=O)(=O)c2c(C)cc(C)cc2C)CC1 (stereo not shown),-77.3
3,CCc1ccccc1NC(=S)N(CCN(C)C)Cc1cccs1,-22.4
4,CN=C1S/C(=C/c2cn(CC(=O)OC)c3ccccc23)C(=O)N1C,11.1
5,Cc1ccc(NC(=O)COC(=O)C2CC(=O)N(Cc3ccccc3)C2)cc1S(=O)(=O)N(C)C (stereo not shown),7.45
6,Cc1cc(CC(C)C)n(-c2nc3ccccc3c(=O)n2OCc2ccccc2)n1,-7.08
7,Cc1noc(C)c1CCC(=O)NC1CCCN(Cc2ccc(Cl)cc2)C1 (stereo not shown),-24
8,O=C(Nn1c(C2CC2)nc2ccccc2c1=O)c1ccco1,-8.14
9,CC1=C(C(=O)OCC2CCCO2)C(c2ccccc2OC(C)C)C2=C(CC(c3ccco3)CC2=O)N1 (stereo not shown),-57.8
10,C/C(=N\NC(=O)c1nc2ccccn2c1C)c1cccc([N+](=O)[O-])c1,-23.4
11,O=C(Nc1ccccc1)c1cccn(Cc2ccccc2)c1=O,13.7
12,CCCOc1ccc(C2c3c(oc4ccccc4c3=O)C(=O)N2CCCN2CCOCC2)cc1 (stereo not shown),-6.76
13,O=C(c1cc(-c2ccncc2)nc2ccccc12)N1CCN(S(=O)(=O)/C=C/c2ccccc2)CC1,-66.6
14,CC(=O)N1CCN(c2ccccc2NC(=O)c2ccco2)CC1,-38.9
15,CC(c1nccs1)N(C)C(=O)c1ccc(OC2CCN(CCc3ccccc3)CC2)cc1 (stereo not shown),-51.4
16,Clc1ccccc1CSc1nnc(-c2ccncc2)o1,-14
17,C=CCNC(=S)Nc1ccccc1,-8.73
18,O=C(NCC1CCCO1)c1ccc(Cl)c(S(=O)(=O)Nc2ccccc2)c1 (stereo not shown),2.86
19,CCOC(=O)N1CCN(Cc2nc(-c3ccc(OC)cc3)no2)CC1,-4.74
20,CCOC(=O)c1c(C)[nH]c(C)c1S(=O)(=O)NCc1cc(C)ccc1C,-6.49
21,Cc1ccc(-n2c(-c3ccncc3)n[nH]c2=S)c(C)c1,13.7
22,O=C(C1CCCCC1)N1CCN(c2ccnc3cc(Cl)ccc23)CC1,-66.1

row,SMILES,"hERG current change (%, negative = inhibition) at 10uM [%]"
1,CCOC(=O)c1c(C)[nH]c(C)c1S(=O)(=O)NCC1CCN(Cc2cccc(Cl)c2)CC1,-20.5
2,CC(C)CNC(CC(=O)Nc1cccc([N+](=O)[O-])c1)C(=O)O (stereo not shown),-1.01
3,O=C(CSc1nnnn1-c1ccccc1)N1CCN(C(=O)c2ccco2)CC1,-49.4
4,CCOC(=O)c1sc2nc(CSc3ccccc3)nc(NCCN(C)C)c2c1C,-17.4
5,Cc1ccc(/C=C/C(=O)NCCCN2CCN(CCCNC(=O)/C=C/c3ccc(C)cc3)CC2)cc1,-0.473
6,CC12CC3CC(C)(C1)CC(C(=O)NCc1cccnc1)(C3)C2,-11.6
7,O=C(Nc1cccc(Cl)c1)c1nc[nH]c1C(=O)N1CCc2ccccc2C1,-15.6
8,CN(CC(=O)NCc1ccc(F)cc1)S(=O)(=O)c1cccc2nsnc12,-21.1
9,CCOC(=O)c1cnc(SC)nc1Oc1cccc(NC(=O)c2ccc(C)cc2)c1,11.4
10,Cc1c(C#N)c(NC(=O)CCl)n(Cc2ccccc2)c1C,31.1
11,O=C(c1cc(-c2ccccc2Cl)nc2ccccc12)N1CCOCC1,-6.68
12,Cl.OC(COc1ccc2c(c1)OCO2)CN1CCc2ccccc2C1 (stereo not shown),-28.5
13,Cc1ccc(NC(=O)c2cc(-c3ccccc3)n[nH]2)cc1,18.3
14,CC(C)(C)NC(=O)C(OC(=O)c1cccs1)c1ccccc1 (stereo not shown),58.8
15,COCCCNC(=S)Nc1ccc(C)cc1[N+](=O)[O-],1.51
16,CCc1ccc(NC(=O)CS(=O)CC(=O)NC(C)CCc2ccco2)cc1 (stereo not shown),9.65
17,Cc1ccc(C)c(S(=O)(=O)N2CCCCC2CCNC(=O)C(=O)NCc2ccccn2)c1 (stereo not shown),-19.8
18,CCN(CC)CCNS(=O)(=O)c1ccc(Cl)cc1.Cl,-12.9
19,CN(Cc1cccs1)C(=O)c1ccc(S(=O)(=O)N2CCCCC2)cc1,-18.8
20,CCN(CC)CCn1c2c(c(SCC(=O)Nc3nc4ccccc4s3)nc1=O)CCC2,-58.3
21,O=C(O)CCC(=O)N(Cc1cccs1)Cc1cccs1,-2.07
22,CSc1ccc(CN2CCC(Cc3ccccc3)CC2)cc1,-65.4

row,SMILES,"hERG current change (%, negative = inhibition) at 10uM [%]"
1,O=S1(=O)C=CC(Nc2cccc(Cl)c2)C1 (stereo not shown),16.7
2,Cc1cccc(-n2ncc3c(NCc4ccccc4)ncnc32)c1,12
3,CCn1cc(C(=O)N2CCN(c3ccc(C(C)=O)cc3)CC2)c2cc(OC)c(OC)cc2c1=O,-44.3
4,CCc1noc(C)c1C(=O)NNC(=O)c1ccccc1,-1.03
5,CCOc1ccc(-n2cnnn2)cc1S(=O)(=O)Nc1c(C)cccc1C,-19.4
6,CCOC(=O)C1C2C=CC3(CN(Cc4ccccc4)C(=O)C13)O2 (stereo not shown),13.7
7,CCOc1cc(N2CCOCC2)c(OCC)cc1NC(=O)CN1C(=O)NC(C)(C2CC2)C1=O (stereo not shown),26.8
8,O=S(=O)(NC1CCCCC1NS(=O)(=O)c1ccc(F)cc1)c1ccc(F)cc1 (stereo not shown),-5.29
9,COc1cc(C(=O)OCC(=O)NCc2ccc(F)cc2)ccc1OCC(C)C,21.1
10,Cc1cc(NC(=O)C23CC4CC(C2)CC(n2cnc([N+](=O)[O-])n2)(C4)C3)no1,-32.4
11,COc1cc(Cl)c(C)cc1NC(=O)COC(=O)c1cc(SC)ccc1Cl,8.99
12,Cc1cccc(NC(=O)c2ccc(C(=O)Nc3cccc(C)c3)nc2)c1,23.2
13,COc1ccc(N2CCN(CC(O)COC(c3ccccc3)c3ccccc3)CC2)cc1 (stereo not shown),-64.9
14,COc1ccccc1N1CC(C(=O)NCCN2C(=O)S/C(=C\c3cccnc3)C2=O)CC1=O (stereo not shown),1.78
15,CC(C)CN1CCN(Cc2nc3ccccc3s2)CC1CCO (stereo not shown),-56.8
16,O=C(NCCN1CCOCC1)c1ccc(Cl)c(S(=O)(=O)N2CCOCC2)c1,13.1
17,Cl.O=C1CC[C@@]2(O)[C@H]3Cc4ccc(O)c5c4[C@@]2(CCN3CC2CC2)[C@H]1O5,0.91
18,CC(C)(C)C(=O)Nc1nnc(SCC(=O)NCc2cccs2)s1,16.3
19,COCCCN1C(=O)C(=O)/C(=C(/O)c2ccccc2)C1c1ccc(N(C)C)cc1 (stereo not shown),12.8
20,CC1CN(c2ncnc3c2cnn3-c2ccc(Cl)cc2)CC(C)O1 (stereo not shown),0.749
21,CCOC(=O)c1[nH]c2ccc(F)cc2c1NC(=O)CCN1CCOCC1,3.03
22,O=C(Nc1ccc([N+](=O)[O-])cc1Cl)c1cc(Cl)ccc1O,7.32

row,SMILES,"hERG current change (%, negative = inhibition) at 10uM [%]"
1,CN(CC(=O)Nc1ccccc1Cl)C(=O)C1CCN(C(=O)c2ccc(Cl)cc2)CC1,-35.1
2,COc1cccc(Cn2c(=O)c3[nH]cnc3n(-c3ccccc3C)c2=O)c1,-1.8
3,Cn1cc(CN2CCN(c3cnccn3)CC2)c(-c2cccc(Cl)c2)n1,6.29
4,CCC1(c2ccccc2)NC(=O)N(CC(=O)Nc2cc(S(=O)(=O)N3CCCCC3)ccc2OC(C)C)C1=O (stereo not shown),-5.02
5,COCCOC(=O)C1=C(C)OC(N)=C(C#N)C1c1ccc2c(c1)OCO2 (stereo not shown),-0.292
6,Cc1ccc(NC2c3ccccc3C(=O)N2c2cccnc2)cc1 (stereo not shown),-21.5
7,CC1CCN(S(=O)(=O)c2ccc3c(c2)N(CC(=O)NCCCN(Cc2ccccc2)C(C)C)C(=O)CO3)CC1,-62.5
8,Cc1ccc(Nc2cc(C)c3ccc(O)cc3n2)cc1C.Cl,-58.5
9,CCOC(=O)c1cccc(COC(=O)c2cccc(-c3nnc(-c4ccccc4)o3)c2)c1,-2.94
10,COc1ccc(CNC2CCSc3ccccc32)cc1OC.O=C(O)C(=O)O (stereo not shown),9.97
11,Cc1cccn2c(=O)c3cc(C#N)c(=NC(=O)c4cccs4)n(CCCOC(C)C)c3nc12,-80.7
12,COc1ccc(CN2CCN(CC(O)Cn3c4ccccc4c4ccccc43)CC2)cc1 (stereo not shown),-75.2
13,Cc1cc(C)nc(-n2nc(C)cc2NC(=O)CNC(C)c2ccccc2)n1 (stereo not shown),-62.2
14,O=C(NCCO)/C(=C/c1ccc(Br)cc1)NC(=O)c1cccs1,-14
15,Cc1nc(SCC(=O)c2c(N)n(C3CC3)c(=O)[nH]c2=O)[nH]c(=O)c1CCO,17
16,COC(=O)c1ccc(Oc2nc(NC(C)C)nc(N(C)C)n2)cc1,12.5
17,CC(=O)c1ccc(Nc2cc(C)nc3c(C)cc(C)cc23)cc1,-45.7
18,COCCCN(CC(=O)O)S(=O)(=O)c1cccc(Cl)c1,16.3
19,N=c1c(C(=O)NCc2ccco2)cc2c(=O)n3ccccc3nc2n1Cc1ccc(Cl)cc1,-77.1
20,COc1ccc2ccccc2c1CN(C)Cc1ccccc1.O=C(O)C(=O)O,-51.7
21,Cc1ccccc1NC(=O)c1ccc(CN2CCC(Cc3ccccc3)CC2)cc1,-52.2
22,CCOc1cc(C2C(C(=O)O)c3cc(OCC)c(OCC)cc3C(=O)N2C)ccc1O (stereo not shown),2.69
